Consider eight molecules from PubChem BioAssay (NCI).

What all share (assay): NCI-60 one-dose screen, 48 h (100 = growth as untreated, 0 = no growth, -100 = all killed)
Test [1] has as its system DU-145 prostate. Particulars: 10 µM unless noted.
For test [2], the system named is K-562 leukemia. The note with it: 10 µM unless noted.
The test system of test [3] is MALME-3M melanoma. Particulars: 10 µM unless noted.
The test system of test [4] is MDA-MB-231 breast. The note with it: 10 µM unless noted.
In test [5] the test system is RXF 393 renal. The note with it: 10 µM unless noted.
Test [6] deals with SF-268 CNS. The note with it: 10 µM unless noted.
In test [7] the test system is SF-295 CNS. The note with it: 10 µM unless noted.
For test [8], the system named is SF-539 CNS. Particulars: 10 µM unless noted.
For test [9], the system named is UACC-257 melanoma. Particulars: 10 µM unless noted.
Test [10] relates to M14 melanoma. Particulars: 10 µM unless noted.
Test [11] concerns HCT-15 colon. Particulars: 10 µM unless noted.
Test [12] has as its system HT29 colon. Particulars: 10 µM unless noted.
Test [13] relates to SNB-19 CNS. Particulars: 10 µM unless noted.
In test [14] the test system is U251 CNS. The note with it: 10 µM unless noted.
Test [15] deals with PC-3 prostate. Particulars: 10 µM unless noted.
The subject of test [16] is SK-MEL-5 melanoma. The note with it: 10 µM unless noted.
For test [17], the system named is UACC-62 melanoma. Particulars: 10 µM unless noted.
The test system of test [18] is LOX IMVI melanoma. Particulars: 10 µM.
Test [19] relates to SK-MEL-28 melanoma. The note with it: 10 µM unless noted.

About 83,000 compounds went through this panel and 20% of them were active in at least one assay; those are over-represented in the sample as a whole.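 Interpretation: 100, growth as untreated; towards 0, rising growth inhibition; 0, no net growth; 0 to -100, cell death. Compounds scoring below 10 were considered active.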 Unmarked numbers belong to inactive results. The source made the active and inactive calls.

Turning to `N/N=C(\N)c1c(N)nc(=S)[nH]c1-c1ccc(Cl)cc1Cl`, the growth in [1] is 120%; in [2], 105%; in [3], 92.3%; in test [4], 94.9%; in test [5] it was 115%; in test [6], 108%. Also, the growth in test [7] was 94.5%; in test [8], 94.6%; in [9], 108%; in test [10] it was 107%; in [11] it was 111%; in test [12], 111%. The growth is 93.4% in test [13]; 104% in [14]; 96.8% in test [15]; 108% in test [16]; 93.8% in test [17]; 106% in [18]. In addition, the growth in [19] was 116%.

For the molecule `COc1c(F)ccc(C(=O)Nc2ccc3nc(NC(=O)C4CCCN(S(=O)(=O)c5ccc(C(F)(F)F)cc5)C4)sc3c2)c1F` (configuration not stated), the growth is 88% in test [1]; 64.6% in test [2]; 89% in test [3]; 81.3% in test [4]; 9.04% (active) in test [5]; 68% in test [6]. Also, the growth is 74.7% in test [7]; 68.4% in [8]; 86.3% in test [9]; 79.3% in test [10]; 85.7% in test [11]; 79.1% in [12]. The growth is 83.8% in [13]; 76% in [14]; 57.7% in [15]; 84.9% in test [16]; 65.8% in test [17]; 83.3% in test [18]. Also, the growth in test [19] is 92.3%.

For the molecule `COc1ccc2[nH]c(O)c(N=NC(=O)Cn3c(-c4ccccc4)nc4cc(C)ccc43)c2c1`, the growth in [1] is 38.2%; in [2] it was 12.3%; in test [3] it was -48% (active); in test [4], -26.3% (active); in test [5], -35.6% (active); in [6], 38.5%. Also, the growth was 44.9% in test [7]; -28.1% (active) in test [8]; 21.7% in test [9]; 9.19% (active) in test [10]; 3.08% (active) in test [11]; -1.1% (active) in test [12]. Also, the growth in test [13] is 59.2%; in test [14] it was 32.4%; in test [15] it was 21.5%; in test [16], -23.8% (active); in test [17], 6.74% (active); in [18], 38.3%. Moreover, the growth in test [19] was -23.6% (active).

Regarding `Cc1ccc([C@H]2C(C(=O)c3ccc(Cl)cc3)C3(N[C@@H]2c2ccccc2)C(=O)Nc2ccc(Br)cc23)cc1` (some centres not stated), the growth in [1] was 82.5%; in [2], 26.6%; in [3] it was 92.2%; in test [4], 49.7%; in test [5], 33.6%; in test [6], 100%. In addition, the growth in test [7] is 52.4%; in test [8], 79.7%; in test [9] it was 71.6%; in test [10], 44.3%; in test [11], 50.8%; in [12], 7.2% (active). The growth was 66.5% in [13]; 47.9% in test [14]; 16.7% in test [15]; 88% in [16]; 45.9% in [17]; 35.9% in [18]. In addition, the growth in [19] was 77.9%.

Turning to `C=C1CCC2C3(C)COC(c4ccccc4)OC3CCC2(C)C1CC(NCc1ccccc1)C1=CCOC1=O` (configuration not stated), the growth in test [1] is 98.7%; in [2], 58.8%; in [3], 92.4%; in test [4], 71.5%; in [5] it was 78.5%; in [6], 82.4%. Besides, the growth was 72% in test [7]; 89.2% in [8]; 71.7% in [9]; 76% in test [10]; 87.1% in test [11]; 73.5% in test [12]. The growth is 73.6% in [13]; 77.3% in [14]; 31.6% in test [15]; 69.9% in [16]; 70.1% in test [17]; 74.3% in test [18]. For the same molecule, in test [19], the growth was 94.2%.

Turning to `Cn1cc(-c2cc(N)n3nc(-c4cn(C)c5ncccc45)cc3n2)c2cccnc21`, the growth in [1] was 83.2%; in test [2], 5.55% (active); in test [3] it was 97.3%; in [4] it was -22.4% (active); in [5] it was 58.8%; in test [6], 92.7%. Moreover, the growth in test [7] is 62.6%; in test [8], 84.2%; in test [9], 100%; in [10], 93.1%; in test [11], -91.7% (active); in test [12], -66.7% (active). The growth is 101% in test [13]; -46.1% (active) in [14]; 79.7% in test [15]; 68.4% in test [16]; 102% in test [17]; -100% (active) in [18]. The growth in test [19] is 106%.

Turning to `C=C1CC[C@@H]2[C@]3(C)COC(c4cn[nH]c4-c4ccc(Br)cc4)O[C@@H]3CC[C@@]2(C)[C@@H]1C/C=C1/C(=O)OCC1O` (some centres not stated), the growth is -78.6% (active) in test [1]; 7.76% (active) in [2]; -70.7% (active) in [3]; -65.8% (active) in test [4]; -89.1% (active) in test [5]; -13.3% (active) in [6]. Further, the growth was -65.6% (active) in [7]; -94.4% (active) in test [8]; -71.4% (active) in [9]; -69.5% (active) in test [10]; -62.6% (active) in [11]; 0.504% (active) in [12]. Also, the growth in test [13] was -36.5% (active); in [14], -86.7% (active); in test [15], -44.1% (active); in test [16], -97% (active); in test [17], -79.1% (active); in test [18], -100% (active). Further, the growth in [19] is -78% (active).

As to `O=C(NN1C(=O)/C(=C/C=C/c2ccc([N+](=O)[O-])o2)SC1=S)c1ccc(Cl)cc1`, the growth is -100% (active) in test [1]; 3.88% (active) in test [2]; -96% (active) in [3]; -97.5% (active) in test [4]; -92.1% (active) in [5]; -86.4% (active) in test [6]. The growth in test [7] was -91.9% (active); in test [8], -95.2% (active); in test [9], -93.3% (active); in test [10], -68.7% (active); in [11], -75.6% (active); in test [12] it was -76.4% (active). Further, the growth in test [13] was -100% (active); in test [14] it was -97.4% (active); in [15], -34.7% (active); in test [16], -100% (active); in [17] it was -100% (active); in [18], -97.3% (active). Also, in test [19], the growth is -99.7% (active).
